The text below walks through data of PubChem BioAssay (NCATS).

Where “and” joins values, the source holds several entries; their conditions need not be identical. Identical values can stand only once. Inconclusive results are not listed. Calls of active or inactive are those of the source. Unless noted, the call rests on the fitted dose curve; in most records, active means well fitted cell-killing curve with a large enough effect; inconclusive means small, poorly fitted or top-dose-only effect; inactive means flat fitted curve, though single readings scatter.

Assay [1] can be described thus: Cell Viability - LYMP2-026 (AID 989). Further: on the % scale 0 is the no-effect control and ±100 the full control effect; nearly all actives have a fitted effect of over 50% in size. An outline of the steps: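 Human lymphoblastoid LYMP2-026 cells, 2500/well, exposed to compound 24 h at 37 C in complete medium. Viability as intracellular ATP by CellTiter-Glo luminescence; AC50 from Hill fits of qHTS concentration-response.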
Assay [2] in a line: Cell Viability - LYMP1-002 - Assay at 24 hr (AID 993). Further: on the % scale 0 is the no-effect control and ±100 the full control effect. Summed up: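 Human lymphoblastoid LYMP1-002 cells (2500/well) treated 24 h at 37 °C; viability as intracellular ATP by CellTiter-Glo luminescence. Tetraoctylammonium bromide as positive control; AC50 from Hill-equation fits of qHTS concentration-response.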
Assay [3] is described as follows: Cell Viability - LYMP1-002 - Assay at 40 hr (AID 994).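 Further: 0% = DMSO only and full inhibition = 92 µM tetraoctylammonium bromide; nearly all actives have a fitted effect of over 60% in size.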 An outline of the steps: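 LYMP1-002 human lymphoblastoid cells (2500/well, complete medium) were treated with compounds for 40 hr at 37 C. Intracellular ATP was measured by CellTiter-Glo luminescence, and AC50 values came from Hill-equation fits of concentration-response data; tetraoctylammonium bromide was the positive control.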

A short description of assay [4]: qHTS Assay for Lipid Storage Modulators (AID 1519; calls by dose curve; on activity change, negative = inhibition: on the % scale 0 is the no-effect control and ±100 the full control effect). The conditions noted are these: Drosophila S3 cells, BODIPY lipid droplet/cell ratio, laser cytometry, cells loaded with oleic acid. Summed up:
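Cells seeded at 5,000 per well were treated with compounds over a concentration series and loaded with oleic acid (400 uM, as added). Lipid droplet fluorescence (488 nm excitation, 500-530 nm channel) was read by laser-scanning cytometry and normalized to 20 uM Triacsin C.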
(In qHTS, concentration-response curves come from the screen itself.)

The mark [5] stands for this setting: measured here: cell count channel max response.
[6] abbreviates: measured here: lipid channel max response.

Take `O=C(O)CCC(=O)C(=O)O`: the Potency result in assay [1] and in assay [3] was “inactive” each time. Besides, in assay [2], the outcome was inactive.

With `CCOc1ccc2c(c1)C(C)=CC(C)(C)N2`, the Potency entry in assay [1] was “inactive”. For the same molecule, the outcome in assay [2] was inactive. Also, the activity change, negative = inhibition in assay [4] (at 25.7 µM (top of the series)) is -15.7% (inactive). In addition, the values for the max response in assay [4] (setting [5]) and in assay [4] (setting [6]) were -17.3% and -29.2%, respectively.

With `O=S(=O)(O)O`, the Potency result in assay [1] and in assay [3] was “inactive” throughout. In assay [2], the molecule was called inactive.

Take `Cc1cn([C@H]2C[C@H](O)[C@@H](CO)O2)c(=O)[nH]c1=O`: the activity change, negative = inhibition in assay [4] (at 57.5 µM (top of the series)) was -2.02% (inactive). In addition, the max response in assay [4] (setting [5]) was -24%; in assay [4] (setting [6]), -24.4%.

For the molecule `CCCCCCCC/C=C\CCCCCCCC(=O)O`, the Potency entry in assay [1] and in assay [3] was “inactive” throughout. In assay [2], the molecule was called inactive.

Take `Nc1c(Br)cc(Br)cc1CNC1CCC(O)CC1` (stereo not drawn): the figures for the activity change, negative = inhibition in assay [4] (at 25.7 µM (top of the series)) and in assay [4] (at 57.5 µM (top of the series)) were -1.33% (inactive) and 7.29% (inactive), respectively. For the same molecule, the max response in assay [4] (setting [5]) was -4.61% and 6.29%; in assay [4] (setting [6]), -3.94% and 15.7%.

With `CCCCC/C=C\C/C=C\CCCCCCCC(=O)O`, the Potency entry in assay [1] and in assay [3] was “inactive” in each case. Further, the result in assay [2] was inactive.

For `CCOC(C)=O`, the Potency entry in assay [1] and in assay [3] was “inactive” throughout. Besides, the molecule was called inactive in assay [2].

Consider `CC(C)=O`, for which the Potency result in assay [1] and in assay [3] was “inactive” each time. For the same molecule, the call in assay [2] was inactive.

Consider `CCCCCCCC(=O)O`, for which the Potency entry in assay [1] and in assay [3] was “inactive” in each case. The molecule was classed as inactive in assay [2].
